# Data from PubChem BioAssay (NCATS).
# Records with an inconclusive call do not appear. Entries that show only a call come without a potency. Unmarked numbers belong to inactive results. Active and inactive are the calls of the source. Calls come from the whole dose curve; as a rule, active = well fitted cell-killing curve with a large enough effect; inconclusive = small, poorly fitted or top-dose-only effect; inactive = flat fitted curve, though single readings scatter. Starred links: 1 amine or outer side, 2 acyl side, 3 side chain; linkers in the order of their positions; H or OH if unused. Positions of bridges follow the written chain, without caps; N, C: chain ends. Non-standard residues stand in square brackets, D forms with d. Residues, ends and D or L forms follow the SMILES beside them. Chains are numbered I, II in the order given. Actinocin(9to1) = Cc1c2oc3c(C)ccc(C(=O)[*:1])c3nc-2c(C(=O)[*:2])c(N)c1=O; NMeV = CN[CH](C(=O)O)C(C)C; Sar = CNCC(=O)O
# Experiment: qHTS of pediatric cancer cell lines to identify multiple opportunities for drug repurposing: Primary screen for BT-37 cells (AID 1347094)
# Conditions: BT-37 viability, CellTiter-Glo luminescence, 48 h; series mostly up to 57.3 µM
# Method in brief: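 Luminescence from CellTiter-Glo served as readout of metabolically active cells after 48 h compound exposure. Titrations: MIPE 11-point, from 0.78 nM; NPC 8-point, from 0.59 nM (final). Concentration-response curves came straight from the primary screen.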
# Potency is the fitted concentration of half-maximal effect.
SMILES,Potency,"activity change, negative = cytotoxic"
CCCCCCCCCCCCCCCC(=O)OC[C@@H](NC(=O)C(Cl)Cl)[C@H](O)c1ccc([N+](=O)[O-])cc1,inactive,–
Cn1cc(C[C@@H](N)C(=O)O)c2ccccc21,inactive,–
Cc1cc(-c2nnc3n2CCCCC3)c(C)n1-c1ccccc1,inactive,–
O=[N+]([O-])c1cn2c(n1)OC[C@@H](OCc1ccc(OC(F)(F)F)cc1)C2,inactive,–
N[C@H]1CN(c2c(F)cc3c(=O)c(C(=O)O)cn(C4C[C@@H]4F)c3c2Cl)CC12CC2 (stereo partly specified),inactive,–
C=CC1=C(C(=O)O)N2C(=O)[C@@H](NC(=O)C(=NO)c3csc(N)n3)[C@H]2SC1,inactive,–
C[C@@H](Cc1cc2c(c(C(N)=O)c1)N(CCCO)CC2)NCCOc1ccccc1OCC(F)(F)F,inactive,–
C[C@H]1COc2c(N3CCN(C)CC3)c(F)cc3c(=O)c(C(=O)O)cn1c23,inactive,–
C=CCNC1=C2C[C@@H](C)C[C@H](OC)[C@@H](O)[C@@H](C)C=C(C)[C@H](OC(N)=O)[C@@H](OC)C=CC=C(C)C(=O)NC(=CC1=O)C2=O,0.193 µM (active),–
COC(=O)[C@H](CCCN=C(N)N)NS(=O)(=O)c1ccc(C)cc1,inactive,–
CCCNS(=O)(=O)Nc1ncnc(OCCOc2ncc(Br)cn2)c1-c1ccc(Br)cc1,inactive,–
C[C@@H]1CC[C@@]2(OC1)OC1CC3C4CC=C5CC(O)CCC5(C)C4CCC3(C)C1[C@@H]2C (stereo partly specified),inactive,–
CCN1CCN(C(=O)N[C@H](C(=O)N[C@@H]2C(=O)N3C(C(=O)O)=C(CSc4nnnn4C)CS[C@@H]23)c2ccc(O)cc2)C(=O)C1=O,–,17.1% [at 11.5 µM]
CC(C)(O)[C@H]1CC[C@@](C)([C@H]2[C@@H](O)C[C@@]3(C)[C@@H]4C[C@H](O[C@@H]5O[C@H](CO)[C@@H](O)[C@H](O)[C@@H]5O)[C@H]5C(C)(C)[C@@H](O[C@@H]6OC[C@@H](O)[C@H](O)[C@@H]6O)CC[C@@]56C[C@@]46CC[C@]23C)O1,inactive,–
CC(=O)O[C@H]1C[C@@H]2CC[C@H]3[C@H]4C[C@H]([N+]5(C)CCCCC5)[C@@H](OC(C)=O)[C@@]4(C)CC[C@@H]3[C@@]2(C)C[C@H]1[N+]1(C)CCCCC1,inactive,–
O=C1c2c(O)cccc2[C@@H]([C@@H]2O[C@H](CO)[C@@H](O)[C@H](O)[C@H]2O)c2cc(CO)cc(O)c21,inactive,–

SMILES,Potency,"activity change, negative = cytotoxic"
O=C(O)CCCCC(CCSCc1ccccc1)SCc1ccccc1 (stereo unspecified),inactive,–
OCCNC1CCCc2c1[nH]c1ccc(-c3ccccc3)cc21 (stereo unspecified),24.3 µM (active),–
CCCNC(=O)[C@H]1O[C@H]1C(=O)N[C@H](C(=O)N1CCC[C@@H]1C(=O)OC)C(C)CC (stereo partly specified),17.2 µM (active),–
CC(C)(O)Cn1c(NC(=O)c2ccc(-c3cn[nH]c3)s2)nc2cc(CN3CCOCC3)ccc21,1.09 µM (active),–
Nc1ccc(C(=O)Nc2cccc(-c3nc(N4CCOCC4)c4oc5ncccc5c4n3)c2)cn1,13.7 µM (active),–
CC(=O)OCC(=O)[C@@]12N=C(C)O[C@H]1C[C@H]1[C@@H]3CCC4=CC(=O)C=C[C@]4(C)[C@@H]3[C@@H](O)C[C@@]12C,inactive,–
"Cc1c2oc3c(C)ccc(C(=O)NC4C(=O)NC(C(C)C)C(=O)N5CCCC5C(=O)N(C)CC(=O)N(C)C(C(C)C)C(=O)OC4C)c3nc-2c(C(=O)NC2C(=O)NC(C(C)C)C(=O)N3CCCC3C(=O)N(C)CC(=O)N(C)C(C(C)C)C(=O)OC2C)c(N)c1=O (stereo unspecified) (I: TVP[Sar][NMeV] / II: TVP[Sar][NMeV]; ester I:1-I:C, II:1-II:C; linker I:N-II:N via Actinocin(9to1); configuration not given here)",0.001 µM (active),–
C[C@H]1C[C@H]2[C@@H]3CCC4=CC(=O)C=C[C@]4(C)[C@@H]3C(=O)C[C@]2(C)[C@@]1(O)C(=O)CO,inactive,–
C[C@H](NC(=O)[C@@H](O)c1cc(F)cc(F)c1)C(=O)N[C@@H]1C(=O)N(C)c2ccccc2-c2ccccc21,inactive,–
O=C1NCCc2[nH]c(-c3ccncc3)cc21,3.06 µM (active),–
Cc1noc(-c2ccc(CSCCC(=O)O)cc2)c1NC(=O)OC(C)c1ccccc1Cl (stereo unspecified),inactive,–
CC[C@H]1OC(=O)[C@H](C)[C@@H](O[C@H]2C[C@@](C)(OC)[C@@H](O)[C@H](C)O2)[C@H](C)[C@@H](O[C@@H]2O[C@H](C)C[C@H](N(C)C)[C@@H]2O)[C@](C)(OC)C[C@@H](C)C(=O)[C@H](C)[C@@H](O)[C@]1(C)O,inactive,–
CC(=O)SCC(Cc1ccccc1)C(=O)NCC(=O)OCc1ccccc1 (stereo unspecified),0.344 µM (active),–
COc1cccc2c1C(=O)c1c(O)c3c(c(O)c1C2=O)C[C@@](O)(C(=O)CO)C[C@@H]3O[C@H]1C[C@H](N)[C@@H](O)[C@H](C)O1,0.193 µM (active),–
N#Cc1cc(NC(=O)Nc2nnc(-c3ccncc3)s2)ccc1-c1cn[nH]c1,inactive,–
